The values below come from the supplement of paper PMC6555819.

The experiment concerns VDR:RXRa (NR concentration 270 nM, RXRa partner concentration 90 nM). Nature of the experiment: PBM binding z-score (relative to random genomic background probes); higher = stronger binding; sequences stand for … in GC…GCGATTGACAGCGTAGAATGAAGG
How it is done:
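Protein-binding microarray (Agilent 4x180K custom design, double-stranded 60-nt probes: 5' GC cap, 34-nt variable region, 24-nt constant primer region; full probe sequence given). Purified or IVT nuclear receptor:RXRα heterodimers (3:1 NR:RXRα, mostly 270:90 nM) or homodimers were incubated for 1 h in PBS with 2% milk and no ligand, then detected with Alexa488 antibodies. Fluorescence from o1-orientation probes (~5 replicates averaged) was converted to z-scores against 500 random hg19 background probes. Variable regions are seed direct-repeat (DR0–DR5) sites, all their single-nucleotide variants and half-site ablations.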
CCTAGTTGGTCAAGAGGTCACACACCGGATATGA: the PBM binding z-score was 4.64.

GATAGCAGGCCATTTGGGTCACTCAATGACGGGC displayed a PBM binding z-score of 1.07.

GCTGGGAGGACAAGGTCAGAGCTTTGTCCGTAGA: the PBM binding z-score turned out to be 1.4.

CCTTACGTGTCACTCCAGGTTATAGCATCGGAGT displayed a PBM binding z-score of 1.33.

CCTAGCGGGCCAATCTGGGTCACTCAAGGCTTGA displayed a PBM binding z-score of 0.28.

In the case of TAGCCTCGGTCAGATCGGGCCAGTATACGCTATA, the PBM binding z-score was -0.637.

ACTAGCAGGCCAAGGCTCACTCAAGATTAGTCCG had a PBM binding z-score of -0.781.

CAAAGTAGGTCACAGAGGTCAAAGTCCGTGCGTA came in with a PBM binding z-score of 7.99.

As for TCTAGTAGATCAATAGAGGTTAAGAAAGTGCGCT, the PBM binding z-score came out at 1.84.

On to TCTCGGAGGACACGAAGGACAGAGCTTTCCAGAG, for which the PBM binding z-score is -0.0596.

Turning to CCAGACAGATGAGAAGGTAACTCAGCCTCGATTA, the PBM binding z-score was 0.0435.

For CGTCAAAGTTCAAGGTAGCGTAACAGAAAGCAGC, the PBM binding z-score was 3.68.

CCTTACGGGACACTCCAGGTTATAGCATCGGAGT: the PBM binding z-score is -0.0817.

Sequence CGTCTAAGGTCAGAGAGGTCAGTGAATGCCGAGT had a PBM binding z-score of 7.63.

TATACAGGGTCAATGGCCAGAGTACGAATGTCGA yielded a PBM binding z-score of 4.05.

In the case of ACTAGCAGGCCAAGGGTCACTCTAGATTAGTCCG, the PBM binding z-score came out at 2.58.

As for GCTAGTTGGTCAGTAAAAGGTCACATACCGGTCG, the PBM binding z-score came out at 3.89.

The sequence CAAACTAGGTCACAGAGGCCAAAGTCCGTGCGTA displayed a PBM binding z-score of 6.5.

The sequence CCCACTGGGCCAAGGTCATTGATCAGTCAAAGCA displayed a PBM binding z-score of 2.94.

Regarding TCAAGCAGGCCAGAGGGTCACTCAAGAGGTACGG, the PBM binding z-score was 1.52.

With TCTATTAGTTGATTAGGGCAGCCGAAACAGCGGA, the PBM binding z-score is 0.607.

AAATGTAGGTTAGCTGGGGTCATTCAGACTAGGC gave a PBM binding z-score of 6.03.

Turning to CCTCGGGGGACAGAAGGTCAGAGCTGTCCGCTTT, the PBM binding z-score worked out at 2.3.

In turn, ATGTGTAGGTTAGCTGGGGTCATTCAGACTAGGC gave a PBM binding z-score of 6.24.

AATACAGGGTCACTACGCCAGAGTAGGTACGAAT showed a PBM binding z-score of 4.39.

CCTGCTAGGTCACGGTCAGCTAATCTACAGTATG had a PBM binding z-score of 2.5.

The sequence TGAATGAGGTTATAAGATCAGGCAACGTTGCAAA gave a PBM binding z-score of 0.915.

Turning to TGAATGAGGTTAAAGATCTGGGAACGTGGCGTCG, the PBM binding z-score was found to be 1.31.

GCTTGTAGATCATGGTTAAGAAAGACTAAGCTAA had a PBM binding z-score of -0.404.

As for ATCGAAAGGTCGACGACGTGAGTATACACCGTTT, the PBM binding z-score is 2.25.

Regarding CCTATTAGTTTACCATAAGGGCAACCGAAGCTCG, the PBM binding z-score amounted to 0.484.

CGTCCAAGGTCAAAGGTCAGAGAAGAGATGACGG yielded a PBM binding z-score of 6.75.

With CGAACTAGGTCATCCATGACAGTGAATACATTGA, the PBM binding z-score was 2.45.

CCGACTGGGCCACGAAAGGTCATTGATTCAGTGA came in with a PBM binding z-score of 4.05.

TGACCAAGGTGAGCTGAGGTCGTTGATCCAACTC: the PBM binding z-score is 3.9.

In turn, TCTTGTAGATCAAAGGATAAGAAAGCCGAAGCCT showed a PBM binding z-score of 0.22.

TCATATAGGTAAAAGGTGAATGTCGGTGTGGTAA showed a PBM binding z-score of 1.44.

ATCGAAGGGTCGACGAGGTGAGTATACACCGTTT: the PBM binding z-score came out at 4.01.

GATACAGGGTCAAGGCCACAGTACGCGTATTGAT: the PBM binding z-score worked out at 4.2.

Consider TTACCAAGTTGAAGGTCGTTGATCCCTCTGTAGA, for which the PBM binding z-score turned out to be 1.13.
